From PubChem
MITF primary = blocks human microphthalmia-associated transcription factor | inhibition, % at 2.6 µM | 650,000 compounds, 0.91% hits | AlphaScreen MITF homodimerization, bead proximity signal | AID 1259374 | O75030; in the data active means inhibition above about 50%;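 further: 0% = vehicle wells with protein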
GPR151 ag = activates the human receptor GPR151; Q8TDV0; PathHunter beta-arrestin GPR151 cells, luminescence; activation, % at 11.2 µM; 650,000 compounds, 1% hits; AID 1508602; in the data active means activation above about 4.9%;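 further: 0% = median of compound wells and 100% = cells with positive control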
Target sequence (Q8TDV0 whole entry, looked up): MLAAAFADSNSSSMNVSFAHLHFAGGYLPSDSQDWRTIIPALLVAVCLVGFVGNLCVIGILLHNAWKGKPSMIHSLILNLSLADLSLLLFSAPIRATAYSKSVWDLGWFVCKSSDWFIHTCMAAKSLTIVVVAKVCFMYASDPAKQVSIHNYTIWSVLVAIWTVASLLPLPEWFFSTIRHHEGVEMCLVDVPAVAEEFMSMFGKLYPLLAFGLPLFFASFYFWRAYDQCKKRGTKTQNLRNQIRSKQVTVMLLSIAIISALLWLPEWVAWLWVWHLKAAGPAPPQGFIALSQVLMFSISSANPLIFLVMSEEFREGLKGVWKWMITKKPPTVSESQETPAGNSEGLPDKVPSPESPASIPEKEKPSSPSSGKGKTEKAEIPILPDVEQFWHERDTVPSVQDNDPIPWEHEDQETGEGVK
FBW7 act = activators of human E3 ligase FBW7; 650,000 compounds, 0.13% hits; normalized activity (activation), % at 26.1 µM; Q969H0; AlphaScreen FBW7–phospho-cyclin E peptide binding, activator screen; AID 1259310; in the data active means normalized activity above about 1.9%;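 further: purified mutant Fbw7 with reduced substrate affinity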
TEAD-YAP block = TEAD-YAP interaction inhibition | HEK-TIYL cells, TEAD-Gal4/YAP UAS-luciferase luminescence | inhibition, % at 9.12 µM | 640,000 compounds, 1.4% hits | AID 1259422; in the data active means inhibition above about 32%;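 further: 0% = median of test compound wells and 100% = reference inhibitor wells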
MITF confirm = confirmation of human MITF inhibitors; shares compounds with MITF primary; AlphaScreen MITF homodimerization, biotin/His-MITF beads; inhibition, % at 2.6 µM; 4,700 compounds, 16% hits;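 active means inhibition above a cutoff derived from the DMSO control wells, cut at about 28% in these data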;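 further: 0% = MITF dimer wells with DMSO only; inhibitors lower the bead chemiluminescence by keeping MITF from dimerizing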
AlphaScreen DR = AlphaScreen optical interference, dose response counter-screen. AlphaScreen optical interference counterscreen, cell-free. IC50, µM. AID 1259373. 480 compounds, 6% hits. shares compounds with MITF primary; call rule not given here
AlphaScreen intf2 = counter-screen: compounds optically interfering with AlphaScreen; 4,700 compounds, 7.6% hits; LysRS AlphaScreen counterscreen, signal interference, triplicate; shares compounds with MITF primary; inhibition, % at 2.6 µM; AID 1259376;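 active means inhibition above a cutoff derived from the DMSO control wells, cut at about 30% in these data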
Active calls of the source: *; . = not tested or not shown. Hits are enriched below; roughly 3.4% of the tested compounds scored in any of these assays.

SMILES	MITF primary	GPR151 ag	FBW7 act	TEAD-YAP block	MITF confirm	AlphaScreen intf2	others
Cc1ccccc1Cc1c(C)nc2c(C(=O)N3CCN(c4cccc(Cl)c4)CC3)cnn2c1C	6	3	0	4	.	.
C#CCN(C)C(=O)c1cnc2sc(C)cn2c1=O	57*	0	0	-1	12	8
COc1ccc(NC(=O)CC2S/C(=N/N=C3\CSC(=O)N3)NC2=O)cc1 (configuration not stated)	82*	-2	-2	3	62*	100*
Fc1cc(-c2ccnc(Nc3ccc(-n4cnc(-c5ccc(Cl)cn5)n4)cc3)n2)cc(N2CCOCC2)c1	13	1	0	6	.	.
COc1cc(/C=N/Nc2ccccc2[N+](=O)[O-])cc(Br)c1O	9	-5	0	-54	.	.
O=C1NC(=O)N(c2cccc(F)c2)C(=O)/C1=C\C=C\c1ccco1	27	0	0	-3	.	.
COc1cc(C#N)ccc1OCC(=O)NC(C)c1ccc(F)cc1 (configuration not stated)	2	1	0	2	.	.
CC(C)[C@H]1NC(=O)[C@H]2CN(C(=O)NCc3ccccc3)CCN2C1=O	70*	-1	0	6	68*	-3	AlphaScreen DR=>6.5
Cc1ccc(S(=O)(=O)N2CCN(C(C)CC(=O)O)CC2)cc1 (configuration not stated)	65*	-1	0	-15	-3	0
FC(F)(F)c1ccccc1CN1CCN(Cc2ccccn2)CC1	78*	3	0	2	-9	4
COc1cc(/C=C2\SC(=Nc3ccc(F)cc3)NC2=O)cc(OC)c1OC	2	0	0	3	.	.
COc1cc2c(cc1OC)CN(C(=O)C1CCN(c3ccc(-n4cccn4)nn3)CC1)CC2	10	0	0	22	.	.
Clc1cccc(CN2CCN(Cc3ccco3)CC2)c1	72*	2	0	-7	5	8
COc1cccc(CN2CCN(Cc3ccc4ccccc4c3)CC2)c1OC	76*	-1	0	-8	-3	16
Cc1ccc(Oc2ccc(OCC(=O)NCC3CCCO3)cc2)cc1 (configuration not stated)	75*	0	0	16	0	11
Nc1cccc(-c2nc(NCCCN3CCCC3=O)c3ncn(CCN4CCCC4=O)c3n2)c1	1	2	0	0	.	.
Cc1ccc(C)n1C(CC(=O)O)c1cccc(Cl)c1 (configuration not stated)	77*	0	0	3	16	7
CCCC1C(C#N)=C(SCC(=O)c2ccc(Br)cc2)NC(C)=C1C(C)=O (configuration not stated)	4	2	0	10	.	.
COc1ccc(CN2CCN(Cc3ccccc3Cl)CC2)c(OC)c1OC	54*	0	0	4	14	18
O=C(CS(=O)CC(=O)Nc1ccc2c(c1)OCCO2)Nc1ccc(F)cc1 (configuration not stated)	-3	0	0	-2	.	.
CCC1CCCCN1C(=O)c1cc2nc(-c3ccc(Cl)cc3)cc(C(F)(F)F)n2n1 (configuration not stated)	-14	-1	0	-12	.	.
C=C(C)C(=O)Nc1sc(C)c(-c2ccccc2)c1C(N)=O	12	1	0	-15	.	.
COc1ccc2cc(-c3cc(C(=O)OCC(=O)NC(N)=O)c4ccccc4n3)ccc2c1	-4	0	0	-19	.	.
CC1CN(C2CCN(Cc3ccccc3[N+](=O)[O-])CC2)CC(C)O1 (configuration not stated)	66*	1	0	6	-3	3
COC1(OC)N=C(N)C2(C#N)C3C=CC(CC3)C12C#N (configuration not stated)	-1	0	0	7	.	.
SMILES	MITF primary	GPR151 ag	FBW7 act	TEAD-YAP block	MITF confirm	AlphaScreen intf2	others
COC(=O)CCCC[C@H]1SC[C@H]2NC(=O)N[C@]21O	84*	1	-1	-2	107*	92*
Brc1cccc(OCCn2ccnc2)c1	52*	-1	0	9	-2	7
COc1cccc(CN2CCN(Cc3ccccc3[N+](=O)[O-])CC2)c1	64*	-1	0	1	1	6
COc1cc(Cl)c(S(=O)(=O)N2CCN(c3ccccc3OC)CC2)cc1Cl	-4	0	0	-7	.	.
C=CCc1cc(Cl)ccc1OCCCN1CCN(CC)CC1	81*	-2	0	11	1	19
Cc1ccc(-c2nc(NCc3ccccc3)c3ccccc3n2)cc1	-5	-2	0	-12	.	.
COCCNC(=O)COC(=O)c1cc(-c2ccco2)nc2ccccc12	72*	1	0	2	69*	-9	AlphaScreen DR=>6.6
CCc1ccc(NC(=O)COc2ccccc2C#N)cc1	-2	3	0	-17	.	.
COc1cccc(/C=N/Nc2nc(-c3cc4cc(OC)ccc4oc3=O)cs2)c1	-1	0	0	-1	.	.
COc1cc(CN2CCN(Cc3ccccc3)CC2)cc(OC)c1O	79*	-2	0	4	-35	0
COc1ccc([N+](=O)[O-])cc1Nc1cnn(C23CC4CC(CC(C4)C2)C3)c(=O)c1Cl	51*	-1	1	-6	5	13
Cc1ccccc1CN1CCN(C(=O)c2cccs2)CC1	45	1	0	-28	.	.
COc1ccc(CN2CCN(Cc3ccc(SC)cc3)CC2)cc1OCc1ccccc1	55*	0	0	18	3	11
COc1cc(CN2CCN(C3CCN(Cc4ccccc4)CC3)CC2)cc(OC)c1OC	59*	-1	0	3	-5	-2
CC(C)NC(=O)/C(C#N)=C/c1ccc(-c2ccc([N+](=O)[O-])cc2Br)o1	73*	1	0	-18	77*	-20	AlphaScreen DR=>7.1
COc1ccc(CN2CCN(C(=O)c3cccs3)CC2)cc1Br	67*	-1	0	-9	3	9
N#CCCSc1ccccc1NC(=O)c1ccc(S(=O)(=O)N2CCOCC2)cc1	-11	0	0	-12	.	.
Cc1ccc(-n2c(-c3ccncc3)n[nH]c2=S)cc1	-5	-1	0	11	.	.
Cc1cc(N/N=C\c2ccccc2)nc(-c2ccccc2O)n1	6	0	0	15	.	.
NNS(=O)(=O)c1cccc2cccnc12	8	-1	0	-4	.	.
CC(C)c1ccc(NC(=O)C2CC(=O)Nc3ncnn32)cc1 (configuration not stated)	-2	2	0	2	.	.
COc1ccc(C)cc1N(CC(=O)Nc1ccc(F)cc1F)S(C)(=O)=O	52*	0	0	-6	-2	13
COc1ccccc1/C=C/c1nn2c(COc3ccccc3)nnc2s1	-10	1	1	-5	.	.
COc1ccc(OC)c(NC(=O)CN2CCN(Cc3ccccc3)CC2)c1	62*	2	0	6	8	16
